The whole screen tested about 320,000 compounds, of which about 2,100 (0.66%) were called active. Another 53% or so got no clear call; they are omitted. Calls come from the whole dose curve; as a rule, active = well fitted inhibition curve with a large enough effect in the signal ratio, with a control signal flat (not every such curve was filed as active); inconclusive = small, poorly fitted or top-dose-only effect, or effect the other way, or a change in a side signal; inactive = flat fitted curve, though single readings scatter; the % refers to the signal ratio. This excerpt belongs to a sample that is enriched for actives.
Potency is the fitted concentration of half-maximal effect.

A short description of the assay: qHTS Assay for Lipid Storage Modulators in Drosophila S3 Cells.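 For cell number change: cells counted by Cell Tracker Red CMTPX staining in the red channel.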 For lipid storage change, negative = inhibition: % is set by controls: 0 for no effect and ±100 for the full control effect. As to conditions: BODIPY lipid droplet fluorescence, 18-24 h, cells fed with added oleic acid; cell number change: measured here: cell count max response; series mostly up to 46.1 µM; lipid storage change, negative = inhibition: at the top concentration. The source says:
NIH Molecular Libraries Probe Production Centers Network [MLPCN] NIH Chemical Genomics Center [NCGC] MLPCN Grant: 1 R03 MH085686-01 Assay Submitter (PI): Beller, Mathias; Max-Planck-Institut fur Biophysikalische Chemie NCGC Assay Overview: Storing lipids as a reservoir for energy or the anabolism of elementary metabolites is a common feature of probably all cells and is conserved from bacteria to humans. The universal cellular lipid storage organelle is the so-called lipid storage droplet (LD). Although ubiquitous, LDs share a simple structure composed of a hydrophobic core that harbors the storage lipids, which is shielded by a droplet-specific phospholipid monolayer to which proteins are attached. The current model of LD biogenesis involves an incorporation of the lipid core into the membrane leaflets of the endoplasmic reticulum (ER) followed by a subsequent budding-like maturation of a LD, which ultimately pinches off. Once released, LD volume can increase by localized lipogenesis or fusion of existing droplet. Storage lipids are re-mobilized enzymatically by lipase activity. Lipase regulation in the adipocyte is heavily studied and involves multiple components including catecholamine signaling, the LD-associated proteins Perilipin and comparative gene identification (CGI-58) and at least two lipases named hormone sensitive lipase (HSL) and adipocyte triglyceride lipase (ATGL). LD regulation outside of the adipocyte is poorly understood and only few components are known. However, there is an urgent need to learn more about ectopic fat depots as mislocalized storage of lipids, for example in the liver or muscle, is an eminent health problem associated with insulin resistance or the metabolic syndrome. We developed a laser-scanning cytometer assay to enable 1,536-well screening and combined the results of the small molecules screen with an RNAi database based on lipid storage.
Triacsin C (Sigma-Aldrich T-4540), an inhibitor of long-chain fatty acyl CoA synthetase that blocks synthesis of triglycerides, was used as a positive control for lipid under-storage. A total of 23 nL of compound solution of different concentrations were transferred to the assay plates using a Kalypsys pin tool equipped with a 1,536-pin array containing 10-nL slotted pins (FP1S10, 0.457-mm diameter, 50.8 mm long; V&P Scientific). One microliter of oleic acid (400 uM) was added, and the plate was lidded with stainless steel rubber gasket lined lids containing pinholes. […] Fluorescence was detected by excitation of the fluorophores with a 488-nm laser on an Acumen Explorer (TTP Lab Tech). The total intensity in channel 2 (500-530 nm) reflected lipid droplet accumulation. Cells were detected using channel 3 (575-640 nm) with 5-um width and 100-um depth filters. The ratio of the number of objects in PMT channel 2 over the number of objects in PMT channel 3 was also calculated. Percent activity was computed relative to an internal control (100% inhibited lipid droplet deposition due to the presence of 20 uM Triacsin C), which was added to 32 wells/plate.
In general terms: In qHTS, concentration-response curves come from the screen itself.
Turning to `COC(=O)c1ccc(COC(=O)c2cnccn2)cc1`, the “lipid storage change, negative = inhibition” value was -2.39% (inactive) and the cell number change was 9.29%.

Take `CCCN1C(=O)S/C(=C\c2ccc(N3CCOCC3)cc2C)C1=O`: the “lipid storage change, negative = inhibition” value is -5.29% (inactive) and the cell number change was -13.4%.

In the case of `O=C(COc1ccc([N+](=O)[O-])cc1)N1CCc2ccccc2C1`, the “lipid storage change, negative = inhibition” value was 14.6% (inactive) and the cell number change came out at 20%.

Regarding `COc1ccc(/C=C/C(=O)NC(C)CCc2ccccc2)cc1OC` (stereo not given), the “lipid storage change, negative = inhibition” value is -7.83% (inactive) and the cell number change was 0.149%.

Take `CCN(CC)C(=O)C1CCN(S(=O)(=O)c2ccc(-n3cnnn3)cc2)CC1`: the “lipid storage change, negative = inhibition” value is -3.69% (inactive) and the cell number change is 1.39%.

With `Cc1ccccc1-n1ncc2c1CC(C)(C)CC2NC(=O)c1snnc1C` (stereo not given), the “lipid storage change, negative = inhibition” value was 2.11% (inactive) and the cell number change stood at 7.34%.

In the case of `Cc1c(NC(=O)CSc2ccccc2C(=O)Nc2cccnc2)c(=O)n(-c2ccccc2)n1C`, the outcome was inactive and the cell number change is 13.8%.

Regarding `COCC(C)NC(=O)CCc1nnc(C2(c3ccc(Cl)cc3)CCC2)o1` (stereo not given), the “lipid storage change, negative = inhibition” value is -11.8% (inactive) and the cell number change is 7.22%.

In the case of `CCn1c(SCC(=O)Nc2sc3c(c2C#N)CCC(C(C)(C)C)C3)nnc1-c1ccco1` (stereo not given), the “lipid storage change, negative = inhibition” value is -2.66% (inactive) and the cell number change was -7.68%.

For `COc1cc2c(cc1OC)CN(c1ccc(-c3ccccc3OC)nn1)CC2`, the “lipid storage change, negative = inhibition” value is -6.67% (inactive) and the cell number change turned out to be -18%.

With `CCCCNCCCOc1ccc(C)cc1Br`, the “lipid storage change, negative = inhibition” value was -0.0338% (inactive) and the cell number change was 10%.

On to `COCCNC(=O)c1ccc(CSCc2cccc(Cl)c2)o1`, for which the “lipid storage change, negative = inhibition” value is 11.7% (inactive) and the cell number change is 7.62%.

For `CCCn1c(N)c(C(=O)CN(C)CC(=O)Nc2cc(C)ccc2C)c(=O)[nH]c1=O`, the “lipid storage change, negative = inhibition” value was 26.4% (inactive) and the cell number change amounted to 15.5%.

On to `CCCCn1nc(NS(=O)(=O)c2cccc3nonc23)c2cc3cccc(C)c3nc21`, for which the “lipid storage change, negative = inhibition” value is -12.1% (inactive).

On to `O=C(CSc1nnc(Nc2ccccc2F)s1)NC1CCCC1`, for which the Potency was 11.6 µM (active) and the cell number change is -17.4%.

Consider `COc1cc(C(C)=O)ccc1COc1ccc(C(=O)OC(C)C(=O)NC(N)=O)cc1OC` (stereo not given), for which the “lipid storage change, negative = inhibition” value was 6.34% (inactive) and the cell number change is 7.94%.

As to `COc1ccc(N2CCN(C(=O)CSc3nnc4c5cc(C)ccc5n(C)c4n3)CC2)cc1`, the “lipid storage change, negative = inhibition” value is -3.64% (inactive) and the cell number change stood at 15.5%.

Turning to `CCN1CCc2c(sc(NC(=O)c3ccc4ccccc4c3)c2C(N)=O)C1`, the cell number change came out at -8.56% and the lipid storage change, negative = inhibition was -25.3% [at 0.369 µM] (inactive).

With `COc1ccc(NC2=NC3(CCCCC3)N=C(N)N2)cc1`, the “lipid storage change, negative = inhibition” value is -9.8% (inactive) and the cell number change was found to be -9.76%.

`COc1cccc(/C=C/C(=O)OCC(=O)c2c[nH]c3ccccc23)c1`: the Potency was 9.2 µM (active) and the cell number change is -14.3%.

With `CCCCNC(=O)C1CCN(S(=O)(=O)c2cnc[nH]2)CC1`, the Potency is 18.4 µM (active) and the cell number change is -1.76%.

Take `CCN1CCN(c2nc3sc4c(c3c(=O)n2-c2ccc(OC)cc2)CCCCC4)CC1`: the “lipid storage change, negative = inhibition” value is -2.33% (inactive) and the cell number change was -9.24%.

For `CN1/C(=C/c2cccc[n+]2CCO)Sc2ccccc21`, the “lipid storage change, negative = inhibition” value was -13.9% (inactive) and the cell number change is 0.676%.

Consider `CC(C)CC(=O)Nc1cccc(-c2nc3ncccc3o2)c1`, for which the “lipid storage change, negative = inhibition” value was 8.93% (inactive) and the cell number change was -6.34%.

As for `CC(C)NC(=O)c1ccc(OC2CSC2)cc1`, the “lipid storage change, negative = inhibition” value was -7.18% (inactive) and the cell number change amounted to 2.39%.

For the compound `O=C(NCc1nc2ccccc2[nH]1)C1=C[C@H](c2csc3ccccc23)C[C@H](OCc2ccc(CO)cc2)O1`, the “lipid storage change, negative = inhibition” value is 14.1% (inactive) and the cell number change was 13.4%.

Consider `O=C(Nc1cccc(NC(=O)c2ccc([N+](=O)[O-])o2)c1)c1ccco1`, for which the Potency is 5.8 µM (active) and the cell number change is 19.2%.

As for `CN(C(=O)c1ccc(S(=O)(=O)N2CCCC2)cc1)C1CCCCC1`, the “lipid storage change, negative = inhibition” value was 0.283% (inactive) and the cell number change is -9.06%.

In the case of `CCC(=O)Nc1ccc(/C=C(\C(C)=O)C(=O)c2ccccc2)cc1`, the “lipid storage change, negative = inhibition” value was -21.8% (inactive) and the cell number change was determined as -16.8%.

On to `Cc1ccc(C(=O)NC(Cc2c[nH]c3ccccc23)C(=O)O)cc1` (stereo not given), for which the Potency was 16.4 µM (active) and the cell number change turned out to be 8.72%.

As to `Nc1nc(C2CCCN2S(=O)(=O)c2ccc(Cl)cc2)cs1` (stereo not given), the result was inactive and the cell number change was -2%.

On to `CC(C)c1nnc(NC(=O)C2CCN(C(=O)Nc3ccc(Cl)cc3)CC2)s1`, for which the “lipid storage change, negative = inhibition” value was 3.85% (inactive) and the cell number change was 5.41%.

Regarding `CC(=O)CSc1ncnc2nc[nH]c12`, the “lipid storage change, negative = inhibition” value was 1.08% (inactive).

Consider `COc1cc2c(cc1OC)C(c1ccc(C)cc1)NC(=O)C2` (stereo not given), for which the call was inactive.
